Source: the supplement of paper PMC10933113
Where a name gives a salt, the structure may show the parent alone. ± gives the uncertainty stated by the source.

system: THP-1; assay: CD86 surface expression induction over DMSO control (% over DMSO); higher = stronger dendritic cell activation; conditions: exposure time: 24 h
Method: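 hCLAT-like CD54 and CD86 surface expression on THP1 cells after 24 h exposure at a single concentration (highest non-cytotoxic concentration, or 100-200 µM if not cytotoxic). Flow cytometry (iQue) was run on 5,000 live cells.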

SMILES | CD86 surface expression induction
Clc1ccccc1-c1nc(-c2ccncc2)no1 [Pifexole] (100 µM) | 3.84 ± 13
C=CC(=O)OCCOC(=O)CCC(=O)O [4-[2-(Acryloyloxy)ethoxy]-4-oxobutanoic acid] (200 µM) | -12.9 ± 36
O=c1n(CC2CO2)c(=O)n(CC2CO2)c(=O)n1CC1CO1 (stereo not given) [Triglycidyl isocyanurate] (10 µM) | 0.85 ± 1.2
O=C(OCc1ccccc1)c1ccc(O)cc1 [Benzylparaben] (100 µM) | 3 ± 13
NC(=S)NC(N)=S [2,4-Dithiobiuret] (200 µM) | 26.6 ± 0.3
CCCCCCCCCCC=CC1CC(=O)OC1=O (stereo not given) [3-(Dodecenyl)dihydro-2,5-furandione] (200 µM) | -8.58 ± 3
c1ccc(SCCSc2ccccc2)cc1 [1,2-Bis(phenylthio)ethane] (100 µM) | -2.45 ± 2.3
CCN(CC)CCOc1ccc2c(c1)C(=O)c1cc(OCCN(CC)CC)ccc1-2 [Tilorone] (200 µM) | 58 ± 31
CO[C@@H]1[C@H](OC(=O)/C=C/C=C/C=C/C=C/C(=O)O)CC[C@]2(CO2)[C@H]1[C@@]1(C)O[C@@H]1CC=C(C)C [Fumagillin] (100 µM) | -0.42 ± 8.1
Cc1ccc(O)c2ncccc12 [Tiliquinol] (10 µM) | 43.2 ± 60
CC(C)CCCCCCCOC(=O)c1ccc(C(=O)OCCCCCCCC(C)C)c(C(=O)OCCCCCCCC(C)C)c1 [Triisodecyl trimellitate] (163 µM) | -10.7 ± 1.8
Oc1c(I)cc(Cl)c2cccnc12 [Clioquinol] (100 µM) | 64.9 ± 88
Clc1ccc(C(Cn2ccnc2)OCc2c(Cl)cccc2Cl)c(Cl)c1 (stereo not given) [Isoconazole] (100 µM) | 76.1 ± 95
CCOc1ccc2nc(S(N)(=O)=O)sc2c1 [Ethoxzolamide] (200 µM) | -1.83 ± 4.6
CN(C)c1ccc(C(=C2C=CC(=[N+](C)C)C=C2)c2ccccc2)cc1 [Malachite green oxalate*] (10 µM) | 195 ± 53
O=C(CS)Nc1ccccc1 [Thioglycolic acid anilide] (300 µM) | 34.4 ± 2
CCC(=O)C=Cc1ccc(OC)cc1 [1-(4-Methoxyphenyl)-1-pentene-3-one] (200 µM) | 6.83 ± 10
CCCCNC(=S)NCCCC [N,N'-Dibutylthiourea] (10 µM) | -9.37 ± 9.2
CC(=O)Oc1ccc(C2(c3ccc(OC(C)=O)cc3)C(=O)Nc3ccccc32)cc1 [Oxyphenisatin acetate] (100 µM) | 6.01 ± 7.9
C[n+]1cc2c3c(ccc2c2ccc4cc5c(cc4c21)OCO5)OCO3 [Sanguinarine] (10 µM) | 73.1 ± 11

SMILES | CD86 surface expression induction
COC(=O)CCCCCCCC(=O)OC [Dimethyl nonanedioate] (200 µM) | -0.54 ± 1.9
CC(C)(C)OC(=O)c1ccc(O)cc1 [tert-Butyl 4-hydroxybenzoate] (100 µM) | -2.42 ± 14
CC1COc2ccccc2N1C(=O)C(Cl)Cl (stereo not given) [Benoxacor] (10 µM) | 17.1 ± 5.4
CCCCCCCCCCCC(=O)NCCCN(C)C [N-[3-(Dimethylamino)propyl]dodecanamide] (200 µM) | 43.4 ± 63
CCN(CC)CCSC(=O)C(c1ccccc1)c1ccccc1 [Thiphenamil] (200 µM) | 107 ± 65
Cc1ccc2c(c1[N+](=O)[O-])C(=O)c1ccccc1C2=O [2-Methyl-1-nitroanthraquinone] (10 µM) | 7.64 ± 3.5
O=[N+]([O-])c1cc(Cl)c(Cl)c(Cl)c1Cl [2,3,4,5-Tetrachloronitrobenzene] (10 µM) | -3.95 ± 2.5
CC(C)=CCC1C(=O)N(c2ccccc2)N(c2ccccc2)C1=O [Feprazone] (200 µM) | 71.8 ± 44
Nc1cc(-c2ccncc2)c[nH]c1=O [Amrinone] (100 µM) | -0.14 ± 4.2
CCOC(=O)CCC(=O)OCC [Diethyl butanedioate] (200 µM) | -4.2 ± 3.3
CC(C)(C)c1cc(O)c(C(C)(C)C)cc1O [2,5-Di-tert-butylbenzene-1,4-diol] (100 µM) | 6.5 ± 4.4
Nc1nnc(-c2ccc([N+](=O)[O-])o2)o1 [2-Amino-5-(5-nitro-2-furyl)-1,3,4-oxadiazole] (10 µM) | -2.6 ± 2.1
CC/C=C\C/C=C\C/C=C\CCCCCCCC(=O)OCC [Ethyl linolenate] (10 µM) | -8.18 ± 6.8
CCCCCOc1ccccc1/C(=C\SC)n1ccnc1 [Neticonazole] (100 µM) | 38.9 ± 22
CC(C)=CCC/C(C)=C\CO [(2Z)-3,7-Dimethylocta-2,6-dien-1-ol] (200 µM) | 6.83 ± 19
O=C1c2cccc(O)c2C(=O)c2c(O)cccc21 [Danthron] (100 µM) | 6.93 ± 0.81
COc1ccc(C(=O)/C(Br)=C\C(=O)O)cc1 [Cytembena] (200 µM) | 32 ± 49
CCCCC1C(=O)N(c2ccccc2)N(c2ccc(O)cc2)C1=O (stereo not given) [Oxyphenbutazone] (10 µM) | 24.6 ± 15
O=C1Nc2ccccc2C1(c1ccc(O)cc1)c1ccc(O)cc1 [Oxyphenisatin] (100 µM) | 3.8 ± 8.1
[Cl][Bi]([Cl])([c]1ccccc1)([c]1ccccc1)[c]1ccccc1 [Triphenylbismuthine dichloride] (10 µM) | 53 ± 6.3
